# Gal4-VP16 FLuc: VP16 counterscreen qHTS for inhibitors of ROR gamma transcriptional activity; AID 2546, 2010; actives 3.5% (n = 310,000); Drosophila S2 Gal4-VP16 UAS-luciferase, luminescence, 20 h; Potency, µM (top dose mostly 53.6 µM), for inactives: top-dose activity, negative = inhibition, hits mostly inhibitors;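 also: Gal4-VP16 expression switched on by copper sulfate through the metallothionein promoter; potency is read from the fitted curve at half-maximal effect; nearly all actives have a fitted effect of over 50% in size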
# RORg inh: qHTS for inhibitors of ROR gamma transcriptional activity. Nuclear receptor ROR-gamma (Mus musculus), P51450. Drosophila S2 Gal4-RORgamma UAS-luciferase reporter, 20 h. Potency, µM (series often up to 53.6 µM), without a hit: at the highest dose activity change, negative = inhibition, hits mostly inhibitors. actives 5.4% (n = 310,000). AID 2551, 2010; also: potency is read from the fitted curve at half-maximal effect; nearly all actives have a fitted effect of over 60% in size
#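 Luminescence from a UAS-regulated Photinus luciferase reporter in stably transfected Drosophila Schneider cells is measured; decreased signal marks ROR gamma inhibition. Fusion expression is induced by 700 uM copper sulfate for 20 hr.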
# ELG1 DNA repair: qHTS screen for small molecules that inhibit ELG1-dependent DNA repair in human embryonic kidney (HEK293T) cells expressing luciferase-tagged ELG1 | HEK293T ELG1-luciferase reporter, luminescence, 16 h; DNA damage induced by 5-fluorouridine | Potency, µM (doses to about 46.1 µM), for the others: at the highest dose activity change, negative = inhibition, hits mostly inhibitors | actives 2.3% (n = 330,000) | AID 504467, 2011; also: potency is read from the fitted curve at half-maximal effect; nearly all actives have a fitted effect of over 55% in size
#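 Cells (2,000 per well) received 5-fluorouridine plus test compound or DMSO and were incubated 16 hr at 37 °C, 5% CO2. Luciferase activity was read by luminescence 30 min after ONE-Glo addition; signal suppression marked inhibition of damage-induced ELG1 function.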
# Coupling enz: qHTS Assay for Inhibitors of Fructose-1,6-bisphosphate Aldolase from Giardia Lamblia: Coupling assay counterscreen; actives 0.67% (n = 290,000); activity change, negative = inhibition, % at 58.2 µM, hits read low; coupling enzyme system counterscreen, AmpLite Red fluorescence; AID 2472, 2010; in the data active = activity change below about -30%
#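 Counterscreen of the coupled detection system alone, without aldolase: glyceraldehyde-3-phosphate coupling enzymes plus AmpLite Red readout. Compounds at 57.5 uM final, 10 min RT preincubation, 20 min RT reaction, fluorescence 525/598 nm.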
# TSHR antagonist: Antagonists of the Thyroid Stimulating Hormone Receptor: HTS campaign; TSHR-expressing cells, TSH-stimulated cAMP HTRF, 2 h; stronger effect = lower value; Thyrotropin receptor (Homo sapiens), P16473; actives 0.2% (n = 330,000); activity change, negative = inhibition, % at 11.5 µM;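 active = activity change below a set negative limit, meaning inhibition stronger than a set level, cut at about -70% in these data; inconclusive = activity change between two set negative limits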
# Target sequence (P16473 whole entry, looked up): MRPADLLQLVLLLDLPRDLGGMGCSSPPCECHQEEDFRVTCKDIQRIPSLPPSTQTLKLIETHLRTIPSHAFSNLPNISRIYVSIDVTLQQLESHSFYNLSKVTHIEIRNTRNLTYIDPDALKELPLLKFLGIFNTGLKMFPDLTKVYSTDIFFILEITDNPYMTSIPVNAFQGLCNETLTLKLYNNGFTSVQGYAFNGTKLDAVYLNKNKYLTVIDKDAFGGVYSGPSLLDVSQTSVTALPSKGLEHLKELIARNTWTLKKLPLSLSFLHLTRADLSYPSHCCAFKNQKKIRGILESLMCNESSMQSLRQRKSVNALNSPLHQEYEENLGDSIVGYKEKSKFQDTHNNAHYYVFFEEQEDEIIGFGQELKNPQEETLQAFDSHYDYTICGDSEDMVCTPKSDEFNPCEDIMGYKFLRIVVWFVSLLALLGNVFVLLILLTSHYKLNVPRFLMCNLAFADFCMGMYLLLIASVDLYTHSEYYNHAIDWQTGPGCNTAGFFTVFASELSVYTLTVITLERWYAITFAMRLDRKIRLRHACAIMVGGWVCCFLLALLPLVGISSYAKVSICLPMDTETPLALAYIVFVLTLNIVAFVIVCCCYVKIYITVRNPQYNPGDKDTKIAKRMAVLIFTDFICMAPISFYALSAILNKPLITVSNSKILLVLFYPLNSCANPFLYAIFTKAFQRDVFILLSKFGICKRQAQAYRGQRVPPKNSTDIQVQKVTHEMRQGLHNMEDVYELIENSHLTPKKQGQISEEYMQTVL
#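 Read-out is FRET at 665 nm (cryptate excitation 337 nm) from a cryptate-tagged anti-cAMP antibody, competed by cell cAMP against cAMP-d2. Compounds are tested on freshly harvested TSHR cells challenged with 4nM TSH (EC80) for 2 hours at 37 deg C.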
# * marks the source's active call; other numbers are inactive results; u = inconclusive; x = no result given; [ ] = remark or other dose. Only some compounds are listed: those with a hit (about 8% of all), similar ones and a draw of the others. Unless noted, calls follow the shape of the dose curve; as a rule, active = well fitted curve in the direction sought with a large enough effect; inconclusive = small, poorly fitted or top-dose-only effect, or another doubt; inactive = no such curve, though single readings can be large; an effect the other way counts as inactive or inconclusive. % is scaled to controls: 0 for no effect and ±100 for the full control effect.
SMILES,Gal4-VP16 FLuc,RORg inh,ELG1 DNA repair,Coupling enz,TSHR antagonist
Cc1occc1C(=O)NNC(=O)c1ccccc1[N+](=O)[O-],-16.1%,8.8%,u,x,8.7
CCc1ccc2[nH]c3nc(SCCN4CCOCC4)nnc3c2c1,4.0%,u,25.9µM*,-3.4,-5.8
CC[C@@]12CCCN3CCc4c(n(c5ccccc45)C(=O)C1)[C@H]32,-2.7%[17 µM],-1.4%[16.9 µM],x,1.2,x
CC(C)=CCC/C(C)=C/C=N/NC(=O)c1ccc([N+](=O)[O-])cc1,2.82µM*,3.55µM*,6.0%,1.2,5.7
O=S(=O)(N/N=C/c1ccc(N2CCOCC2)cc1)c1ccc(Br)cc1,0.3%,31.0%,-3.8%,2.9,-5.8
Cc1ccc(C(=O)N/N=C2/NC(=O)CC(C(=O)Nc3ccccc3)S2)cc1 (stereo not given),5.62µM*,3.16µM*,5.6%,4.8,-4.2
Cc1ccc(S(=O)(=O)ON2C(=O)c3ccccc3C2=O)c(C)c1,u,20µM*,-21.7%,-4.4,29.9
O=C(O)COc1ccc2ccccc2c1,-5.0%,-2.8%,x,2.0,x
O=C(NNC1=NS(=O)(=O)c2ccccc21)c1ccccc1,u,12.6µM*,u,0.2,-0.8
O=S(=O)(NCc1ccncc1)c1ccccc1,15.8µM*,18.4%,u,0.7,-1.8
CCCn1c(=S)[nH]c2cc(C(=O)N3CCN(C4CCCCC4)CC3)ccc2c1=O,-12.0%,10µM*,6.3%,1.6,4.0
C/C(=N\NC(=O)c1ccccc1)c1ccc(C)c([N+](=O)[O-])c1,u,5.6%,u,-0.8,-3.3
CCOC(=O)c1ccc(NC(=O)c2cccc(S(=O)(=O)N3CCOCC3)c2)cc1,-9.8%,u,23.1µM*,-0.3,-25.7
O=C(CN1CCN(c2ccc(F)cc2)CC1)Nc1ccccc1C(=O)NCCc1ccccc1,x,x,u,x,8.6
CC1=C(C(=O)OCc2ccccc2)C(c2ccc(Br)cc2)NC(=O)N1CCCC(=O)O (stereo not given),-0.4%,u,-5.7%,4.8,-15.8
CCCC(=O)NC(c1ccc(OC)cc1)c1ccc2cccnc2c1O (stereo not given),4.47µM*,1.78µM*,u,-0.3,9.2
CS(=O)(=O)Nc1cccc(C2=NN(C(=O)CCC(=O)O)C(c3cccs3)C2)c1 (stereo not given),12.2%,-19.3%,-0.6%,3.8,-2.4
Cc1cc(=O)[nH]c(SCC(=O)N2CCCC2)n1,x,x,24.8%,x,-2.9
c1ccc(-c2nnc(-c3ccccn3)nc2NC2CCCCC2)cc1,u,-80.5%,18.4µM*,1.4,-0.8
S=C(NCC1CCCO1)NC1CCCC1 (stereo not given),-21.8%,12.6µM*,5.5%,-0.9,3.7
Cc1ccc2cc(C3C(C#N)=C(N)Oc4c3ccc3cccnc43)c(=O)[nH]c2c1 (stereo not given),-15.7%,-35.1%,-5.3%,-39.1*,6.0
Cc1cc(C)c(N=C2C(=O)Nc3ccccc32)c(C)c1,-2.2%,-33.4%,u,-0.3,13.8
C=CCC[C@H](Cc1ccc(F)cc1)C(=O)OC[C@H](Cc1c[nH]c2ccccc12)NC(=O)[C@@H](CC=C)CC(=O)NCCO,x,x,20.6µM*,x,-7.8
COc1c(O)c(O)c2cc(OC)c3c(OC)cc(=O)c4c5c(=O)c(OC)c(C(C)=O)c6c5c(c1CC=6C)c2c34,-7.9%,5.2%,x,-7.7,x
O=C(CCCCn1c(=O)c2ccccc2n(CC(=O)Nc2ccc(F)cc2)c1=O)NCc1ccco1,5.2%,7.9%,20.6µM*,2.5,-3.0
SMILES,Gal4-VP16 FLuc,RORg inh,ELG1 DNA repair,Coupling enz,TSHR antagonist
COc1cccc(-c2cc(C(F)(F)F)n3ncc(C(=O)O)c3n2)c1,x,-6.5%[0.365 µM],-2.8%,4.6,-10.7
Cc1c(C(=O)Nc2nccs2)sc2nc(-c3cccs3)cc(C(F)(F)F)c12,3.16µM*,0.794µM*,u,x,-40.9
Cc1ccnc(NCc2cccc3ccccc23)c1,u,15.8µM*,-7.9%,-8.6,-2.0
COc1ccc(O)c(/C=N/NC(=O)c2ccc(CSc3nc(C)cc(C)n3)cc2)c1,2.51µM*,1.26µM*,u,1.2,-18.9
C#CC(CC)(CC)NC(=O)c1cc(S(=O)(=O)N2CCCCC2)ccc1N1CCOCC1,x,x,8.1%,x,-7.4
CCOC(=O)c1c(NC(=S)Nc2cccnc2)sc(C)c1C,u,12.6µM*,u,1.4,13.9
COc1ccccc1NS(=O)(=O)c1cccc(C(=O)N/N=C/c2ccc3c(c2)OCCO3)c1,-4.5%,-7.3%,10.0%,2.9,-0.6
CNC(=O)C12N=CNN=C1N(C)C(=O)N2C (stereo not given),-3.2%,-2.2%,17.2%,2.5,-6.6
CC(C)ON(CC(=O)NO)S(=O)(=O)c1ccc(-c2ccccc2)cc1,1.5%,-1.4%,x,6.0,x
O=C(NC1CCCC1)C(c1ccccc1)N(Cc1ccccc1)C(=O)c1csnn1 (stereo not given),16.4%,0.9%,-5.7%,-0.5,-5.6
CCOc1cc(C2C(C(=O)c3ccco3)=C(O)C(=O)N2CC2CCCO2)ccc1O (stereo not given),2.7%,-4.6%,2.5%,-0.6,-7.7
CS(=O)(=O)Nc1ccc(C2=NN(C(=O)c3cccc(F)c3)C(c3cccs3)C2)cc1 (stereo not given),-4.7%,-25.6%,16.4µM*,-0.4,-8.6
CCc1nnc(NC(=O)CSc2ncc(-c3ccccc3)[nH]2)s1,u,6.31µM*,u,2.6,6.8
CCSc1cnn(-c2ccccc2)c(=O)c1SCC,15.5%,u,-5.4%,3.8,0.7
CCN1CCCc2cc(CN(CCN3CCOCC3)C(=S)Nc3ccccc3C)ccc21,-10.5%[10 µM],4.9%,8.7%,-0.8,20.7
CC(=O)/C=C/c1ccc2ccccc2n1,u,10µM*,-22.9%,x,20.7
Cc1c(/C=N\NC(=O)C2COc3ccccc3O2)c2ccccc2n1C (stereo not given),-4.6%,-7.7%,1.0%,6.7,27.5
COc1cc(N/N=C/c2ccccc2O)ncn1,7.08µM*,7.08µM*,u,-1.1,-4.7
CC(C)n1cc(/C=N/Nc2ccc(Cl)c(C(=O)O)c2)c2ccccc21,-9.7%,50.7%[1.91 µM],u,9.4,-6.0
CC[C@@]1([C@@H]2O[C@@H]([C@H]3O[C@@](O)(CO)[C@H](C)C[C@@H]3C)C[C@@H]2C)CC[C@H]([C@]2(C)CC[C@]3(C[C@H](O)[C@@H](C)[C@@H]([C@@H](C)[C@@H](OC)C(C)C(=O)O)O3)O2)O1 (stereo not given in full),-16.2%,u,x,1.7,x
CC(=O)c1c(C)[nH]c(C(=O)CN2C(=O)NC(C)(c3ccc(C)cc3)C2=O)c1C (stereo not given),-1.5%,13.5%,u,-1.2,5.0
CCCc1ccc2oc(C(=O)N(Cc3nccn3C)C(C)C)c(C)c2c1,-3.0%,11.2µM*,0.0%,2.2,-4.0
Cc1ccccc1-c1nc(-n2ccnc2)c2ccccc2n1,9.2%,10µM*,x,2.3,x

# High-throughput results from PubChem.
